Test results as given in PubChem BioAssay AID2314 (National Center for Advancing Translational Sciences (NCATS), 2010).
Where “and” joins values, the source holds several entries; their conditions need not be identical. Equal entries are not always repeated. Out of some 300,000 compounds screened, about 37,000 (12%) were called active. Rule as the data show it: active = max response mostly above about 13% (no sharp cut-off); inactive = mostly below about 14%. Shown is part of a subset that was picked to be rich in actives.

Test: Cycloheximide Counterscreen for Small Molecule Inhibitors of Shiga Toxin; also: read at 38.3 µM for the half of the compounds with a filed dose; 0% is about no effect
Details: cell reporter, cycloheximide protein synthesis inhibition counterscreen; stronger effect = higher value

| SMILES | max response |
| --- | --- |
| COc1cnc(-c2ccccn2)nc1Oc1ccc(C(C)(C)C)cc1 | 4.47% (inactive) |
| COc1ccc(C2=NOC(COC(=O)c3ccc4ccccc4n3)C2)cc1 (stereo not drawn) | 12.5% (inactive) |
| CCn1c(/C=C/c2ccc([N+](=O)[O-])o2)nc2ccccc2c1=O | -4.66% (inactive) |
| N#CC(C#N)=Cc1cc(O)c(O)c([N+](=O)[O-])c1 | 37% (active) |
| Cc1cc(=O)[nH]c2nnnn12 | 4.1% (inactive) |
| CCCCn1c(N)c(N(CCC(C)C)C(=O)c2ccc([N+](=O)[O-])o2)c(=O)[nH]c1=O | -1.97% (inactive) |
| O=C(NC1=NCCS1)c1ccc(Cl)s1 | 66.8% (active) |
| COC(=O)C1=CN(Cc2ccc(OC)c(OC)c2)C=C(C(=O)OC)C1c1cccs1 | 8.87% (inactive) |
| O=[N+]([O-])c1ccc(N(CCO)Cc2ccccc2)c([N+](=O)[O-])c1 | -2.22% (inactive) |
| CCOC(=O)C1=C(CN2CCCCCC2)NC(=O)NC1c1cccc([N+](=O)[O-])c1 (stereo not drawn) | -4.55% (inactive) |
| Cc1cccc(NC(=O)c2cc(S(=O)(=O)N3CCC4(CC3)OCCO4)ccc2F)c1 | -1.02% (inactive) |
| Cc1cc(OCCCN2CCN(Cc3ccccc3)CC2)ccc1[N+](=O)[O-] | 2.14% (inactive) |
| N#Cc1ccccc1NC(=O)c1ccc2c(c1)OCO2 | 24.8% (active) |
| CC(=O)c1ccc(NC(=O)Cn2c(=O)oc3ccccc32)cc1 | 0.709% (inactive) |
| CC(=O)N/N=C/c1cc2c(cc1[N+](=O)[O-])OCO2 | -3% (inactive) |
| Cc1cc(NC(=O)Nc2ccc(Cl)cc2)n(-c2ccccc2)n1 | 1.95% (inactive) |
| COC(=O)c1ccccc1Sc1c(/C=N/OCc2ccc(Cl)cc2)c(C(F)(F)F)nn1C | 3.42% (inactive) |
| Cc1ccc(C(=O)Nc2nnc(-c3cccs3)s2)cc1C | 13.9% (inactive) |
| CC1CN(C(=S)Nc2cccc(F)c2)CC(C)O1 (stereo not drawn) | -2.61% (inactive) |
| CCOc1ccc(N(C(=O)c2snc(C(N)=O)c2N)C(C(=O)NCC2CCCO2)c2c[nH]c3ccccc23)cc1 (stereo not drawn) | 1.95% (inactive) |
| COc1cc(/C=N/NC(=O)c2ccoc2C)ccc1OCCN1CCCCC1 | 15.6% (inactive) |
| Cc1cccc(N(CC(=O)N2CCOCC2)S(C)(=O)=O)c1 | -1.89% (inactive) |
| CCn1c2ccccc2c2cc(NC(=O)C/C(C)=N/NC(=O)c3ccccc3N)ccc21 | 39.3% (active) |
| COc1ccc(-c2oc3ncn(Cc4ccco4)c(=N)c3c2-c2ccc(OC)cc2)cc1 | -1.11% (inactive) |

| SMILES | max response |
| --- | --- |
| COC(c1ccccc1)(c1ccccc1)C(Oc1nc(C)cc(C)n1)C(=O)O (stereo not drawn) | -1.54% (inactive) |
| Cc1cc(-n2nc(C)cc2C)n2ncc(-c3ccccc3)c2n1 | 42.3% (active) |
| Cc1ccc2[nH]cc(CCCN3C(=O)c4ccccc4C3=O)c2c1 | 10.1% (active) |
| CCCC(=O)Nc1nnc(-c2ccccc2)o1 | -3.55% (inactive) |
| CN1CCN(/N=C/c2ccc(-c3ccc([N+](=O)[O-])cc3)o2)CC1 | 31.4% (active) |
| Cc1ccc(C(=O)N2CC(=O)Nc3ccc(F)cc3C2c2ccc(F)cc2)cc1 (stereo not drawn) | -2.84% (inactive) |
| Cc1cccc(NC(=O)c2cccc(C(F)(F)F)c2)c1 | 29.9% (active) |
| CCN(CCNC(=O)C1=C(C)C(=O)OC12CCC(C)CC2)c1ccccc1 (stereo not drawn) | 3.3% (inactive) |
| CCN1C(=O)C(C(=O)NC(C)c2ccccc2)C2CC1(C)Oc1ccccc12 (stereo not drawn) | -6.07% (inactive) |
| CCOc1ccc(OCc2ccc(C(=O)Nc3cccc(C)n3)o2)cc1 | 21.2% (active) |
| O=C(Cc1ccc(Cl)cc1)NC(=S)Nc1ccccc1O | 0.61% (inactive) |
| Cc1ccc(O)c(CCc2ccccc2)n1 | 17.6% (active) |
| COc1cccc(N(C(=O)C2COc3ccccc3O2)C(C(=O)NC2CCCCC2)c2ccc(O)cc2)c1 (stereo not drawn) | 8.69% (inactive) |
| COc1ccc(NC(=O)CSc2nc(C)cs2)cc1 | 27.7% (active) |
| CCOC(CNC(=O)C(=O)NCC(c1ccco1)N1CCN(c2ccc(OC)cc2)CC1)OCC (stereo not drawn) | -5.43% (inactive) |
| O=S(=O)(Nc1ccc2nc(-c3ccco3)[nH]c2c1)c1ccccc1 | 33.7% (active) |
| CCOc1ccccc1C1CC(c2cccc(NS(C)(=O)=O)c2)=NN1C(=O)c1ccccc1 (stereo not drawn) | -1.46% (inactive) |
| Cc1c(C(=O)Nc2ccccc2)sc2nc3n(c(=O)c12)CCCCC3 | 36.1% (active) |
| CN(C)/C=C(/C(=O)c1ccccc1Cl)S(C)(=O)=O | -0.829% (inactive) |
| CC(=O)Nc1ccc(S(=O)(=O)N2CCN(C(=O)c3ccccc3F)CC2)cc1 | 6.62% (inactive) |
| CSCC[C@H](NC(=O)N1CCn2c1nc1ccccc12)C(=O)NCc1ccc2c(c1)OCO2 | 0.519% (inactive) |
| CCCCCn1c(=O)[nH]c2cc(C(=O)NCCCN3CCCCC3C)ccc2c1=O (stereo not drawn) | -2.4% (inactive) |
| O=C(Nc1ccc(Cl)cc1)Nc1ccc(Oc2cccnc2)nc1 | 46.4% (active) |
| Cc1ccccc1N1CCN(S(=O)(=O)c2ccc3ccccc3c2)CC1 | -1.83% (inactive) |

| SMILES | max response |
| --- | --- |
| O=C1CN(C(=O)c2cc(F)cc(F)c2)c2ccccc2N1 | -6.12% (inactive) |
| CN(C)c1ccc(/C=N/NC(=O)C(O)c2ccc(Br)cc2)cc1 (stereo not drawn) | 8.48% (inactive) |
| CCOC(=O)c1cc2sccc2n1Cc1ccc(C#N)cc1 | -2.12% (inactive) |
| COc1cc(OC)c(C(=O)NC2CCCCCC2)cc1OC | -2.09% (inactive) |
| COc1ccc(S(=O)(=O)NC(C)C(=O)N2CCCCCC2)cc1 (stereo not drawn) | -0.827% (inactive) |
| CC(CNC(=O)c1ccc(Br)o1)NC(=O)c1ccc(Br)o1 (stereo not drawn) | -3.59% (inactive) |
| CCCCN(CC)C(=O)c1ccccc1Oc1ccccc1 | -1.52% (inactive) |
| O=C(NCCCN1CCOCC1)c1cc(-c2ccc(Cl)cc2)on1 | -2.13% (inactive) |
| CCN(CC)C(=O)CSc1nnc(-c2ccc(S(=O)(=O)NCc3ccccc3Cl)cc2)o1 | -0.581% (inactive) |
| CCN1C(=O)/C(=C2/Sc3ccccc3N2CCCS(=O)(=O)O)SC1=S | -1.1% (inactive) and 2.76% (inactive) |
| C#CCOCCOCCOCCNc1nc(N2CCN(C(=O)[C@H](CCC(=O)O)n3cc(C(N)CO)nn3)CC2)nc(N2CCN(C(=O)[C@H](CCCCN)n3cc(C(N)[C@H](C)CC)nn3)CC2)n1 (stereo partly drawn) | -1.6% (inactive) |
| Cc1occc1C(=O)Nc1nnc(-c2ccncc2)s1 | 15.8% (inactive) |
| O=C(CSc1nccc(=O)[nH]1)Nc1ccc(N2CCOCC2)c(Cl)c1 | -2.31% (inactive) |
| Cc1ccc(-n2nc3cc(Cl)c(NC(=O)c4ccco4)cc3n2)cc1 | 45% (active) |
| COc1ccc(C2(C)NC(=O)N(CC(=O)c3ccc4c(c3)OCO4)C2=O)cc1 (stereo not drawn) | 1.46% (inactive) |
| COc1cc(Cl)ccc1OCc1cc(C(=O)N(C)CCc2c(C)n[nH]c2C)no1 | 32.5% (inactive) |
| CC(=O)Nc1ccc(NC(=O)C(C)OC(=O)c2ccccc2C(=O)c2ccc(Cl)c([N+](=O)[O-])c2)cc1 (stereo not drawn) | 8.13% (inactive) |
| COc1ccc(Cl)cc1-n1c(C)cc(C(=O)OCC(=O)N2CC(=O)Nc3ccccc32)c1C | 0.969% (inactive) |
| CCn1c(O)c(N=NC(=O)c2cccc(S(=O)(=O)N3CCCCC3)c2)c2ccccc21 | -2.88% (inactive) |
| Oc1c(C=Nc2cccc3nsnc23)ccc2ccccc12 | 16.7% (active) |
| COc1ccccc1OCCCC(=O)Nc1ccc2c(c1)OCCO2 | 32.1% (active) |
| COc1ccc(Cl)cc1C(=O)NNC(=S)NC(=O)/C=C/c1ccco1 | 0.62% (inactive) |
| O=C(NCC1CCN(Cc2ccccc2Cl)CC1)Nc1cccc(Cl)c1 | 9.67% (inactive) |
| Cc1cc(C)nc(SCC(=O)c2ccc(Cl)cc2)n1 | 2.56% (inactive) |

| SMILES | max response |
| --- | --- |
| Cc1ccc(OCc2cc(C(=O)N(C)CCc3ccccc3)no2)cc1C | 62.4% (active) |
| O=C(Nc1ccccc1C(=O)O)c1ccc(N2C(=O)C3CC=CCC3C2=O)cc1 (stereo not drawn) | -5.5% (inactive) |
| COC(=O)c1c(CCl)noc1C(=O)NC(C)C | -0.666% (inactive) |
| CN(CCN1CCOCC1)Cc1nc(-c2ccc3c(c2)OCO3)no1 | 8.52% (inactive) |
| O=C(/C=C/c1ccccc1)N/C(=C/c1ccccc1)C(=O)Nc1ccccc1O | 8.16% (inactive) |
| CCOC(=O)c1c(C)[nH]c(C)c1S(=O)(=O)NCCCc1ccco1 | -2.93% (inactive) |
| O=C(Cn1c(-c2cncs2)nc2ccccc21)NC1CCCC1 | -2.22% (inactive) |
| Cc1cc(=O)oc2c(C)c(OCC(=O)NCCc3ccc(S(N)(=O)=O)cc3)ccc12 | -1.87% (inactive) |
| CCOC(=O)C1=C(C)NC(=S)NC1c1cccs1 (stereo not drawn) | -2.57% (inactive) |
| O=c1cc(Cl)c2ccccc2n1-c1ccccc1 | -3.75% (inactive) |
| Cc1ccc(SCC(CC(C)C)N2CCN(CCc3ccccc3)CCC2=O)cc1 (stereo not drawn) | 40% (active) |
| Cc1ccc(-n2c(C)cc(/C=N/Nc3ccc([N+](=O)[O-])cn3)c2C)c(C)c1 | 20.7% (inactive) |
| C#CC(C)(C)NC(=O)c1cnc(-c2ccccc2)nc1-c1ccccc1 | 1.23% (inactive) |
| NC(=O)Cn1cc(/C=N\NS(=O)(=O)c2ccccc2)c2ccccc21 | -1.04% (inactive) |
| COc1cc(C(=O)NCc2ccncc2)cc(Br)c1OCc1ccccc1 | -7.17% (inactive) |
| COc1ccc(C(=O)NC(=S)Nc2ccc(N3CCCC3)cc2)cc1OC | -0.974% (inactive) |
| C[C@@H](NC(=O)[C@@H]1Cc2ccccc2CN1)C(=O)NC1CCCC1 | -1.91% (inactive) |
| COc1cc(C(=S)N2CCOCC2)ccc1O | -0.128% (inactive) |
| N#C/C(=C\c1ccc(-c2cccc([N+](=O)[O-])c2)o1)C(=O)NCCN1CCOCC1 | 2.05% (inactive) |
| COc1ccc(Nc2nc(-c3cccnc3)nc3ccccc23)cn1 | -4.67% (inactive) |
| Cc1ccc(C)c(N2C(=O)CS/C2=N\NC(=O)c2ccccc2Cl)c1 | -3.78% (inactive) |
